Sm TGR inh = blocks Schistosoma mansoni thioredoxin glutathione reductase; purified TGR, DTNB reduction, TNB absorbance 405 nm; Potency, µM (highest dose often 114 µM), usual class: inhibitors; 360,000 compounds, 3% hits; AID 485364; also: nearly all actives have a fitted effect of over 60% in size
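First, TGR (20 nM dispensed) and NADPH were mixed with compound. Second, a 15 min room-temperature incubation followed. Third, further NADPH and then DTNB were added to start the reaction. Finally, TNB absorbance was monitored kinetically.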
Pf growth 48h = P. falciparum growth inhibition at 48 hours (one generation); P. falciparum luciferase growth in erythrocytes, 48 h; Potency, µM (series often up to 28.7 µM), usual class: inhibitors; 310,000 compounds, 5.9% hits; AID 504832
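Erythrocytes infected with P. falciparum carrying an integrated firefly luciferase reporter (2% hematocrit, 0.1% parasitemia final) were exposed to compounds in RPMI 1640 with 0.5% Albumax at 37 C, 5% CO2. Growth inhibition was scored as reduced luminescence.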
Pf growth 96h = P. falciparum growth inhibition at 96 hour, primary screen for plastid delayed-death inhibitors; P. falciparum luciferase reporter growth, 96 h; Potency, µM (top dose mostly 28.7 µM), usual class: inhibitors; 320,000 compounds, 6.9% hits
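Parasite growth measured via integrated firefly luciferase reporter in P. falciparum. Infected erythrocytes at 2% hematocrit, 0.05% parasitemia final were treated 96 hours at 37 C under 5% CO2, and luminescence was read.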
NS1 inh = inhibitors of influenza NS1 protein function; Potency, µM (series often up to 46.1 µM); 270,000 compounds, 0.4% hits; calls by dose curve; also: actives are rising curves; nearly all actives have a fitted effect of over 50% in size
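Compounds were scored for reversing the slow growth caused by influenza A NS1 in S. cerevisiae, measured by optical density at 600 nm. Assay medium contained 2% galactose at pH 6.0; NS1-free yeast of the same strain were the positive control.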
AMA1 RON2 block = AMA1-RON2 (P. falciparum) interaction inhibition; 360,000 compounds, 0.2% hits; AlphaScreen AMA1-biotinylated RON2 peptide binding; Potency, µM (titrated, usually from 58.2 µM), actives largely listed as inhibitors; also: nearly all actives have a fitted effect of over 45% in size
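AMA1 (3D7) with his tag at 25 nM final met compounds first, then biotinylated RON2 peptide at 25 nM; detection used donor plus acceptor beads, 10 µg/mL apiece, read by AlphaScreen after 30 min at room temperature.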
Hits are given with their value; n = inactive; u = inconclusive; x = no result shown; [ ] = remark or other dose. In the library only some 11% were active in any assay of this set; here they are far more common. Unless noted, calls follow the shape of the dose curve; as a rule, active = well fitted curve in the direction sought with a large enough effect; inconclusive = small, poorly fitted or top-dose-only effect, or another doubt; inactive = no such curve, though single readings can be large; an effect the other way counts as inactive or inconclusive.

SMILES | Sm TGR inh | Pf growth 48h | Pf growth 96h | NS1 inh | AMA1 RON2 block
COC(=O)c1ccc(NC(=S)Nc2ccccc2)cc1 | 32µM | n | n | n | n
CCCn1ncc(CN2CCC(CO)(Cc3ccc(OC)cc3)CC2)c1C | n | n | 0.37µM | n | n
COC(=O)c1cccc(C23CC4(C2)[C@H](CN(Cc2cccnc2)[C@@H]4c2ccccc2)C3c2ccc(Cl)nc2)c1 (some centres undefined) | n | 13.1µM | 11.7µM | n | n
O=C(Nc1ccccc1)Nc1ccc(-n2ccc(C(F)(F)F)n2)cc1 | n | u | 3.3µM | n | n
CC(=O)c1ccc(NC(=S)NCCc2cccc(Cl)c2)cc1 | x | u | n | n | n
Cc1ccc(NC(=O)CCSc2nnc(C)s2)cc1 | n | n | n | n | n
Cc1ccc(C)c(N2CCN(C(=O)CCc3nnc4n(C)c(=O)c5ccccc5n34)CC2)c1 | n | x | x | x | x
CC1(C)Cc2c(c(N3CCOCC3)nc3sc4c(NCc5ccco5)nnnc4c23)CS1 | 40µM | u | n | n[9.22 µM] | n
CCCCC(=O)c1c(O)c2ccccc2oc1=O | n | n | x | n | n
CCCCn1c(-c2cccnc2)n[nH]c1=S | n | n | 2.6µM | n | n
COc1cc(/C=C/CN2CCN(Cc3ccc(C)o3)C(CCO)C2)ccc1O (centres undefined) | 13µM | n | n | n | n
Cc1[nH]n(-c2nc(-c3ccc(Cl)cc3)cs2)c(=O)c1N=Nc1ccc(O)cc1 | n | u | 6.57µM | n | n
COc1ccc(CNC(=O)CN(Cc2ccccc2)S(=O)(=O)c2ccc(Cl)cc2)cc1 | n | x | u | n | n
CC1Oc2ccccc2N(CC(=O)Nc2ccc3c(c2)OCCO3)C1=O (centres undefined) | n | n | 12µM | n | n
COc1ccc(OC)c(CN2CCC(C(=O)N3CCOCC3)CC2)c1 | n | n | 9.28µM | n | n
COC(=O)c1c(CSc2cccc(C)c2)noc1C(=O)NCc1ccco1 | n | 2.6µM | n | n | n
Cc1cccc(CS(=O)(=O)c2ncc(Cl)c(C(=O)NCc3ccc4c(c3)OCO4)n2)c1 | 6.31µM | n | n | n | n
COc1ccc2c(c1)-c1ccccc1S(=O)(=O)N2C(C)=O | n | n | 11.7µM | n | n
CC(C)(C)c1ccccc1NC(=S)NCc1ccccc1 | n | u | 13µM | n | n
Cc1cc(C)c(C#N)c(SCC(=O)c2ccccc2)n1 | n | n | 4.7µM | n | n
Cc1ccccc1OCC(=O)Nc1ccccc1-c1ccccc1 | n | n | u | n | n
CCC(=O)N1CCc2cc(CNC(=O)Nc3ccc(OC)cc3OC)ccc21 | n | x | x | x | x
CCN1C(=O)C(CC(=O)Nc2ccc(F)cc2)N(Cc2cccs2)C1=S (centres undefined) | x | 10.4µM | n | n | n
COc1cc(C2CC(=O)Oc3c2c(=O)n(C)c2ccccc32)cc(OC)c1OC (centres undefined) | n | n | u | n | n
CC(C)c1nc(NCc2ccccc2)c(C#N)c2c1CCCC2 | n | u | u | n | n
SMILES | Sm TGR inh | Pf growth 48h | Pf growth 96h | NS1 inh | AMA1 RON2 block
CCS(=O)(=O)c1ncc(Cl)c(C(=O)Nc2ccccc2OC)n1 | n | n | n | n | n
Cc1ccc(C(=O)N2c3ccccc3CC2C)o1 (centres undefined) | n | n | 3.7µM | n | n
CC(c1ccon1)N(C)C(=O)c1ccc2nc(Cc3cccc(Cl)c3)oc2c1 (centres undefined) | n | n | u | n | n
Cc1cccc(-n2nnc3c(=O)n(Cc4ccccn4)cnc32)c1 | n | n | n | x | n
COc1cc(C=O)c(-c2c(C=O)cc(OC)c3c2OCO3)c2c1OCO2 | n | n | n | n | n
COc1ccc(CCN(Cc2cc3ccc(C)cc3[nH]c2=O)C(C)=O)cc1OC | n | 2.3µM | n | n | n
Cc1nc2ncnn2c(C)c1CCC(=O)NCCCN1CCN(c2cccc(Cl)c2)CC1 | 79µM | u | u | n | n
CNC(=O)C1CCC(Cn2c(=O)c3sccc3n(CC(=O)NCc3ccc(OC)cc3)c2=O)CC1 (centres undefined) | n | x | x | x | x
Cc1cc(C)c[n+](CC(=O)c2ccc(-c3ccccc3)cc2)c1 | n | u | 15µM | n | n
O=C1/C(=C/c2ccco2)SC(=S)N1c1cccnc1 | 14µM | n | n | n | u
COc1ccc(-c2cc(C(=O)Nc3c(C)nn(Cc4ccccc4)c3C)no2)cc1 | n | x | 4.65µM | n | n
Clc1ccc(C2[C@H]3CN(Cc4ccc(-c5ccccc5)cc4)[C@H](c4ccccc4)C34CC2(c2cccnc2)C4)cn1 (some centres undefined) | u | 3.29µM | 2.33µM | n | x
N#Cc1c(NCCCO)nc(NCc2ccccc2)c2c1CCN(Cc1ccccc1)C2 | n | u | 10µM | n | n
CCN(CC)c1ccc(/C=C/c2cc(-c3ccccc3)c3ccccc3n2)cc1 | n | u | 12µM | n | n
